The results in this text go back to ChEMBL document CHEMBL3433997, “St. Jude Leishmania screening dataset” (2016).

Holding throughout (type): functional
For test [1], the target named is Solute carrier family 2, facilitated glucose transporter member 1 (Homo sapiens) (UniProt P11166). The test can be described thus: ST_JUDE_LEISH: Cytotoxicity at 2uM final concentration against transgenic Leishmania Mexicana promastigotes LmGLUT1 that are glucose transport deficient and complemented with the human glucose transporter GLUT1. Activity is measured by DNA content using SYBR green in vitro.

Test [2] addresses Hexose transporter 1 (Plasmodium falciparum) (UniProt O97467). The test can be described thus: ST_JUDE_LEISH: Cytotoxicity at 2uM final concentration against transgenic Leishmania Mexicana promastigotes LmPfHT that are glucose transport deficient and complemented with the Plasmodium falciparum hexose transporter. Activity is measured by DNA content using SYBR green in vitro.
The target in test [3] is Glucose transporter (Leishmania mexicana) (UniProt O61059). The test can be described thus: ST_JUDE_LEISH: Cytotoxicity at 2uM final concentration against transgenic Leishmania Mexicana promastigotes LmGT2 that are glucose transport deficient and complemented with the L. Mexicana glucose transporter 2. Activity is measured by DNA content using SYBR green in vitro.

Usually inhibition stands for the drop in the measured response relative to a control, in per cent.

Solute carrier family 2, facilitated glucose transporter member 1 (Homo sapiens), sequence (P11166 whole entry): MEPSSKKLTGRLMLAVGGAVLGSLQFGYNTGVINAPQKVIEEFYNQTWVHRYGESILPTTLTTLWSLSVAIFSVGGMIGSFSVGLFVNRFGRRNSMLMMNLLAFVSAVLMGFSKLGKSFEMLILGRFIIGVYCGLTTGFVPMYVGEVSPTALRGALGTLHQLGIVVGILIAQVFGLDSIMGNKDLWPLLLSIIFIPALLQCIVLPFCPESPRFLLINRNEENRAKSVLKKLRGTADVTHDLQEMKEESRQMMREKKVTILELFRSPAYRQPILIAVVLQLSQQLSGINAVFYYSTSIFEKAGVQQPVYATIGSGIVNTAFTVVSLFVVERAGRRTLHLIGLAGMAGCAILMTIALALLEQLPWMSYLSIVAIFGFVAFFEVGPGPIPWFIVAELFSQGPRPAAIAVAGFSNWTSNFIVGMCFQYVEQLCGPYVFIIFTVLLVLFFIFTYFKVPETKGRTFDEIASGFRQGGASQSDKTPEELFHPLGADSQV

For `COc1ccc2ncc(F)c(CCN3CC[C@@H](CNCc4cc5c(cn4)OCS5)C3)c2n1`, the inhibition in test [1] is 2.66%; in test [2], 1.69%; in test [3], -0.48%.
In the same order, the values of `COc1ccc(Cl)cc1-c1nc(C(=O)NCCN2CCCCC2)c(C(C)C)s1` are -3.64%, -0.2% and 3.06%.
In the same order, the values of `CCc1nonc1NC(=O)c1oc2c(C)c(C)ccc2c1C` are 7.09%, 5.3% and 7.88%.
For the compound `O=[N+]([O-])c1ccc2c(-c3ccccc3)c(-c3ccccc3)n(O)c2c1`, the inhibition in test [1] came to 2.37%; in test [2] it was 3.54%; in test [3], 0.3%.
The corresponding values for `Clc1ccc2nnc(-c3c(Cl)cccc3Cl)n2n1` are 6.63%, 4.09% and 2.05%.
In the same order, the values of `O=C(Nc1ccc(-c2nc3ccccc3[nH]2)cc1)c1cccc(S(=O)(=O)N2CCOCC2)c1` are 4.9%, 5.13% and 4.05%.
The corresponding values for `CS(=O)(=O)c1ccccc1CNC(=O)c1ccc(-c2ccc(-c3nc4cc(C(F)(F)F)ccc4[nH]3)s2)cc1` are 7.56%, 2.99% and 0.84%.
On to `Nc1c2c(nc3ccc(Oc4ccc(Br)cc4Br)cc13)CCCC2`, for which the inhibition in test [1] was determined as 81.2%; in test [2], 84.6%; in test [3] it was 57.4%.
For the compound `CC1(C)NC(N)=NC(=N)N1OCCCOc1ccc([N+](=O)[O-])cc1`, the inhibition was found to be 0.81% in test [1], 0.61% in test [2] and 0.11% in test [3].
The corresponding values for `FC(F)(F)c1ccc(CNCC2CCN(Cc3ccc4c(c3)OCO4)CC2)cc1` are 1.98%, 2.65% and 5.32%.
Take `Cc1cc(NC(=O)Nc2ccc(Oc3ccccc3)cc2)c2ccccc2n1`: the inhibition in test [1] was 0.26%; in test [2], 1.44%; in test [3] it was -0.34%.
`O=C(/C=C/c1ccc(Cl)c(Cl)c1)NCCCCCN1CCCC(CCCNC(=O)Nc2ccc(C(F)(F)F)cc2)C1` (stereo not given): the inhibition in test [1] came out at 11.3%; in test [2], 9.28%; in test [3], 5.82%.
The corresponding values for `O=C(Nc1ccccc1C(F)(F)F)Nc1nn(Cc2c(F)cccc2Cl)cc1Br` are 5.53%, 4.7% and 3.18%.
The corresponding values for `C=Cc1ccccc1C1(O)CCN(CCCCNC(=O)c2ccc(-c3ccc(C#N)cc3)cc2)CC1` are 1.27%, 1.76% and -1.41%.
Regarding `Cc1cccc2nc(-c3ccc(-c4cccc(NC(=O)c5ccncc5)c4)cc3)[nH]c12`, the inhibition in test [1] is 0.03%; in test [2], -0.47%; in test [3] it was 1.08%.
The corresponding values for `N#Cc1cccc(CN(Cc2ccc(Cl)c(Cl)c2)S(=O)(=O)c2cccc([N+](=O)[O-])c2)c1` are 2.24%, -0.37% and 4.05%.
With `COc1ccc(OCCCN2CCCCC2)cc1S(=O)(=O)c1ccc(OCc2ccc(C(F)(F)F)cc2)cc1`, the inhibition in test [1] is 2.4%; in test [2], 0.01%; in test [3], 2.1%.
In the same order, the values of `c1cncc(CN2CCCN(c3ccc4c(c3)CCN(Cc3ccc(-c5ncc[nH]5)cc3)CC4)CC2)c1` are 1.93%, 2.7% and 2.25%.
In the same order, the values of `O=C(Nc1ccc(F)c([N+](=O)[O-])c1)Nc1cc(C(F)(F)F)ccc1Cl` are 0.18%, 7.68% and 1.2%.
`CCn1c(-c2nc(-c3ccc4c(c3)OCO4)cnc2N)nc2cnccc21`: the inhibition in test [1] was determined as 19.7%; in test [2] it was 12.4%; in test [3], 13.5%.
In the same order, the values of `COc1ccc(NC(=O)/C=C/c2ccc(-c3ccccc3)cc2)cc1N1CCN(C)CC1` are 2.62%, 3.25% and 0.83%.
For the compound `Cc1cc(N)c2cc(NC(=O)/C=C/c3ccccc3Cl)ccc2n1`, the inhibition in test [1] was -4.75%; in test [2], 0.57%; in test [3], -0.21%.
With `CC(C)(C)C1CC(=O)CC2C(=O)N(c3ccc(Br)cc3)C(=O)C21` (stereo not given), the values for the inhibition in test [1], in test [2] and in test [3] were 2.94%, 0.44% and -1.64%, respectively.
As to `CC(C)(C)C/C=C\c1ccc(C(=O)NCC2CC2)cc1`, the inhibition in test [1] turned out to be 6.73%; in test [2] it was 9.04%; in test [3] it was 3.76%.
With `CC(C)NC[C@@H](O)[C@H](Cc1ccccc1)NC(=O)c1cc2c3c(c1)c(C(C)C)cn3CCS(=O)(=O)N2C`, the inhibition in test [1] was 2.21%; in test [2] it was 2.85%; in test [3] it was 2.8%.
With `O=c1cc(NCCCNCc2cccc3c2OC(F)(F)O3)[nH]c2ccccc12`, the values for the inhibition in test [1], in test [2] and in test [3] were 2.3%, 1.38% and 1.85%, respectively.
Take `Cc1ccc([S+]([O-])Cc2ccc(Cl)cc2)cc1` (stereo not given): the inhibition is -0.22% in test [1], -0.65% in test [2] and 1.2% in test [3].
In the same order, the values of `Cc1ccc(C(=O)Nc2ccc(F)cc2)cc1-c1nc(NC2CC(C)(C)NC(C)(C)C2)nc2c1ccc(=O)n2-c1c(F)cccc1F` are 4.77%, 3.62% and 2.81%.
In the same order, the values of `CCN1CCC(N(CCCCCCc2ccc(C(F)(F)F)cc2)C(=O)Cn2c(CCc3cccc(F)c3F)cc(=O)c3ccccc32)CC1` are 5.17%, 3.94% and 2.53%.
In the same order, the values of `COc1cc(C(=O)Nc2cccc(-c3nc4ccccc4[nH]3)c2)cc(OC)c1OC` are 4.34%, 1.94% and -3.56%.
For `Cc1cc(C(=O)CN2C(=O)NC3(CCCc4ccccc43)C2=O)c(C)n1Cc1ccco1` (stereo not given), the inhibition in test [1] is 1.28%; in test [2], 0.08%; in test [3] it was -1.89%.
In the same order, the values of `Cc1cccc2nc(-c3ccc(-c4ccc(CNCc5ccccc5)cc4)s3)[nH]c12` are 8.05%, 4.44% and 3.06%.
In the same order, the values of `O=C(/C=C/c1ccc(Cl)c(Cl)c1)NCCCCCN1CCCN(C(=S)Nc2cccc(Cl)c2)CC1` are 0.6%, -0.74% and 0.17%.
The corresponding values for `N#Cc1ccc2c(c1)CCN(CCC1CCC(NC(=O)/C=C/c3ccc(Cl)c(Cl)c3)CC1)CC2` (stereo not given) are 9.87%, 13.1% and 6.83%.
As to `Cc1nn(-c2ccc(Cl)cc2)c2[nH]c(CN3CCN(c4cccc(Cl)c4)CC3)cc(=O)c12`, the results for the inhibition in test [1], in test [2] and in test [3] were 20.2%, 21% and 17%, respectively.
